High-throughput results as filed in PubChem.
phage Ecoli inh – growth loss of phage-infected E. coli, primary screen, RecBCD inhibitor project, absorbance, with phage, HTS; inhibition, % at 11.9 µM; hit rate 0.26% among 360,000; AID 651602, 2012; in the data active means inhibition above about 11%
AddAB inh – growth inhibition of E. coli expressing H. pylori AddAB, primary screen, AddAB inhibitor project, absorbance. inhibition, % at 11.9 µM. hit rate 0.29% among 330,000; in the data active means inhibition above about 12%
Tat export inh – E. coli Tat export inhibitors, primary screen, MC4100, TorA-mCherry reporter, fluorescence, single point; inhibition, % at 10 µM; hit rate 0.036% among 340,000;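 active means mean replicate inhibition at least 50% and at least half of replicates individually reaching 50%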;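 further: exported cargo escapes ClpAP degradation while cytoplasmic cargo is degraded and loses fluorescence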
E coli growth-1 – E. coli growth inhibition, primary screen, OD600; Escherichia coli growth, 23 h; hits give low values; hit rate 0.21% among 330,000; OD600 absorbance (no concentration beside the values);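 active means OD600 absorbance below the run mean of sample wells minus 3.6 SD, in any replicate, cut at about 0.56 in these data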
E coli growth-2 – E. coli V3065 growth inhibition, primary screen, counter-screen for AddAB inhibitor project, absorbance, OD600 | 18 h | inhibition, % at 11.9 µM | hit rate 0.27% among 330,000;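 active means inhibition above the campaign's mean inhibition across all tested compounds plus 3 SD, cut at about 9.9% in these data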;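 further: uninfected addAB+ strain grown without phage in ampicillin broth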
AddAB conf – growth loss of phage-infected E. coli expressing H. pylori AddAB, confirmation, AddAB inhibitor project, absorbance, E. coli V3065, T4 phage, triplicate | shares compounds with AddAB inh | OD; T4 phage with gene 2 nonsense mutations | inhibition, % at 11.9 µM | hit rate 64% among 880;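 active means mean inhibition above a set limit taken from the earlier primary screen, cut at about 13% in these data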;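 further: higher means less bacterial growth since AddAB block lets phage replicate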
RecBCD counter – growth loss of RecBCD+ E. coli with mutant T4 phage, counter-screen for AddAB inhibitor project, absorbance, V66 E. coli; shares compounds with AddAB inh; AID 488955, 2010; inhibition, % at 11.9 µM; OD growth; hit rate 73% among 880;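 active means mean inhibition above the mean of solvent-only control wells plus 3 SD, cut at about 4% in these data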;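 further: optical density read after an 18 h incubation at 37 °C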
Bact viability – bacterial viability inhibition counter-screen, confirmation, counter-screen for AddAB inhibitor project, absorbance. absorbance (AddAB counterscreen). hit rate 35% among 880. shares compounds with AddAB inh. inhibition, % at 11.9 µM; in the data active means inhibition above about 25%
RecBCD conf – growth loss of phage-infected RecBCD+ E. coli, confirmation, RecBCD inhibitor project, absorbance, E. coli V66, T4 gene 2 phage; shares compounds with phage Ecoli inh; E. coli V66 + T4 2- phage, growth OD; inhibition, % at 11.9 µM; hit rate 45% among 890; AID 651982, 2013;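 active means mean inhibition over triplicates exceeding the hit threshold derived in the original primary screen, cut at about 11% in these data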
Ecoli viability – E. coli viability inhibition, counter-screen for RecBCD inhibitor project, absorbance, high throughput. shares compounds with phage Ecoli inh. inhibition, % at 11.9 µM. hit rate 29% among 890. absorbance (OD) growth; in the data active means inhibition above about 20%;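 further: E. coli strain V66 grown with compound alone and no phage infection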
AddAB phage OD – growth loss of phage-infected AddAB-carrying E. coli, confirmation, counter-screen for RecBCD inhibitor project, absorbance, E. coli V3065, T4 phage. shares compounds with phage Ecoli inh. inhibition, % at 11.9 µM. AID 651984, 2013. hit rate 45% among 890. E. coli expressing H. pylori AddAB + T4 phage, OD growth; gene 2 mutant T4, recBCD-deleted host;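 active means mean inhibition above the solvent-only control wells' mean plus 3 SD, cut at about 22% in these data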;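 further: higher means less bacterial growth from phage killing when AddAB is blocked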
Numbers stand for hits; – = inactive; ? = inconclusive; · = no result shown. Compounds with a hit are over-represented: about 0.5% of the library has one in this group of screens.

SMILES | phage Ecoli inh | AddAB inh | Tat export inh | E coli growth-1 | E coli growth-2 | AddAB conf | RecBCD counter | Bact viability | RecBCD conf | Ecoli viability | AddAB phage OD
CCCNC(=O)c1cn(CC)c2cc(N3CCN(C)CC3)c(F)cc2c1=O | 100 | 98 | 81 | 0.049 | 100 | 102 | 101 | 101 | 103 | 104 | 103
CN1CCN(C(c2ccc(Cl)cc2)c2cc(Cl)c3cccnc3c2O)CC1 (centres undefined) | 15.5 | 13.2 | – | · | 19.4 | – | 9.9 | – | – | – | –
Cc1cccc(NC(=O)NNC(=O)c2cc3ccccc3cc2O)c1C | 12.1 | 13.1 | – | · | 12.3 | – | 12.4 | – | – | – | –
CCC(CC)C1C(C#N)=C(N)Oc2cc(C)oc(=O)c21 (centres undefined) | – | – | – | – | – | · | · | · | · | · | ·
CO[C@H]1/C=C/O[C@@]2(C)Oc3c(C)c(O)c4c(O)c(c(C=NN5CCN(C)CC5)c(O)c4c3C2=O)NC(=O)/C(C)=C\C=C\[C@H](C)[C@H](O)[C@@H](C)[C@@H](O)[C@@H](C)[C@H](OC(C)=O)[C@@H]1C | 78 | 52 | 78 | · | 48 | 59 | 58 | 62 | 80 | 89 | 102
CC=CC(=O)Nc1cccc(C2=NOC3(C2)CC(C(N)=O)N(C(=O)Cc2ccc([N+](=O)[O-])cc2)C3)c1 (centres undefined) | · | · | · | – | · | · | · | · | · | · | ·
OC(c1ccc(F)cc1)c1ncc(-c2ccc(Oc3ccccc3)cc2)[nH]1 (centres undefined) | – | · | · | · | · | · | · | · | · | · | ·
CC1=NN(C(=O)c2ccc(Cn3ccc([N+](=O)[O-])n3)cc2)C(O)(C(F)(F)F)C1 (centres undefined) | – | 14.3 | – | – | – | – | – | – | · | · | ·
CCOc1ccc(NC(=O)NNC(=O)c2ccc3ccccc3c2O)cc1 | – | 13 | – | – | 12 | – | 12 | – | · | · | ·
COc1ccc(Cl)cc1C(Nc1cccnc1)c1ccc2cccnc2c1O (centres undefined) | 16 | 14 | – | – | 23 | – | 12 | – | – | – | –
OC(c1cccc(F)c1)c1ncc(-c2ccc3ccccc3c2)[nH]1 (centres undefined) | – | · | · | · | · | · | · | · | · | · | ·
Cc1ccnc(NC(c2cccnc2)c2ccc3cccnc3c2O)c1 (centres undefined) | 14.8 | 12.2 | ? | – | 12.1 | – | 12.4 | – | · | · | ·
O=c1[nH]c(=O)n(C2CC(O)C(CO)O2)cc1Br (centres undefined) | – | · | – | · | · | · | · | · | · | · | ·
COc1cccc(-n2c(SCc3cc(=O)oc4cc(O)c(O)cc34)nc3ccccc3c2=O)c1 | 18 | 21 | – | – | 16 | 13 | 15 | – | – | – | –
CCC(=O)NC(c1ccc(C)cc1)c1ccc2cccnc2c1O (centres undefined) | 24.3 | 24.0 | – | · | 29.3 | 21.7 | 23.6 | – | 14.5 | 20.9 | 29.3
C[C@]12CCC3c4ccc(O)cc4CCC3C1CC(O)C2OC1OC(C(=O)O)C(O)C(O)C1O (some centres undefined) | · | · | · | – | · | · | · | · | · | · | ·
O=C(NNC(=S)NC(=O)c1ccccc1[N+](=O)[O-])c1ccccc1O | 13 | 17 | – | 0.44 | 17 | – | 14 | – | – | – | –
CCn1cc(C(=O)OC)c(=O)c2ccc(C)nc21 | – | – | – | – | – | · | · | · | · | · | ·
Cc1cc2ccccn2c1C(=O)c1cccc([N+](=O)[O-])c1 | – | – | – | – | – | · | · | · | · | · | ·
O=C(NC1CC1)C1=CC(c2coc3ccccc3c2=O)CC(OCCCCO)O1 (centres undefined) | · | · | · | – | · | · | · | · | · | · | ·
CCN1CCN(C(c2ccc(C(F)(F)F)cc2)c2ccc3cccnc3c2O)CC1 (centres undefined) | 20.9 | 26.4 | – | – | 38.2 | – | 11.6 | – | – | – | –
C=CCc1cccc(C=NNC(=O)CCC(=O)Nc2ccc(C)cc2)c1O | · | · | · | – | · | · | · | · | · | · | ·
Oc1c(C(Nc2ccccn2)c2ccccn2)ccc2cccnc12 (centres undefined) | 16 | 17 | – | – | 14 | – | 9.8 | – | – | – | –
Nc1[nH]c(=O)ncc1F | 29 | 28 | – | – | 19 | 45 | 20 | 44 | 32 | 24 | 52
NC(=O)c1oc2ccccc2c1NC(=O)c1ccc([N+](=O)[O-])o1 | 23.0 | 99.2 | – | 0.488 | 98.5 | 100.8 | 26.1 | 101.3 | 17.7 | 22.3 | 100.0
O=C(NNC(=O)c1ccccc1O)c1cc2ccccc2o1 | 11 | 20 | – | – | 13 | – | 11 | – | – | – | –
Nc1ccc(S(=O)(=O)Nc2ccc(Cl)nn2)cc1 | 16 | 20 | – | – | 12 | 19 | 11 | 30 | 12 | – | 39
O=C1c2ccccc2C(=O)c2[nH]c(=O)[nH]c21 | 16.4 | 15.2 | – | 0.408 | 10.3 | 17.2 | 17.2 | – | 15.0 | – | 29.4
CN1CCN(C(c2ccc(C(F)(F)F)cc2)c2cc(Cl)c3cccnc3c2O)CC1 (centres undefined) | 24.0 | 17.5 | · | · | 22.6 | 13.6 | 14.3 | – | – | – | –
